Reference: PubChem BioAssay (EPA / NIEHS)
The source made the active and inactive calls. How the source made its calls: active means hit-call score of the fitted dose curve at least 0.9, where 1 is the maximum; inactive means score below 0.9.

How the values were obtained:
[1] = biological target: Bile acid receptor (Homo sapiens) (UniProt Q96RI1); test: ATG_IR1_CIS: Attagene CIS-FACTORIAL HepG2 Assay for human Nuclear Receptor Subfamily 1 Group H Member 4 (NR1H4), IR1 submotif (AID 2282946); settings: IR1 reporter transcription, actives raise or lower the signal
In short: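 Cells (human HepG2) carry transiently transfected cis-promoter reporter transcription units. Compounds are incubated 24 h, total RNA is reverse-transcribed and amplified, and labelled fragments are resolved by capillary electrophoresis. Curves use DMSO as baseline.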

[2] = ATG_M_06_CIS: Attagene CIS-FACTORIAL HepG2 Assay for M06 Transcription Factor (Internal Marker) (AID 2282950); settings: HepG2 Attagene CIS-FACTORIAL M06 internal marker reporter; actives raise or lower the signal
In short: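 HepG2 liver cells, 24 h exposure. Reporter transcripts from transfected cis-element constructs quantified by RT-PCR/capillary electrophoresis fluorescence. Bidirectional curve fit against DMSO.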

[3] = biological target: Hypoxia-inducible factor 1-alpha (Homo sapiens) (UniProt Q16665); test: ATG_HIF1a_CIS: Attagene CIS-FACTORIAL HepG2 Assay for human Hypoxia Inducible Factor 1 (HIF1A) (AID 2282951); settings: HepG2 Attagene cis-factorial HIF1a reporter transcription; actives raise or lower the signal
In short: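 In this multiplexed cell assay, HepG2 cells bearing transfected cis reporters are dosed for 24 h and reporter mRNA is read by RT-PCR plus capillary electrophoresis; signal increases and decreases are both scored against DMSO.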

[4] = biological target: Hepatocyte nuclear factor 6 (Homo sapiens) (UniProt Q9UBC0); test: ATG_HNF6_CIS: Attagene CIS-FACTORIAL HepG2 Assay for human Hepatocyte Nuclear Factor 6 (HNF6) (AID 2282952); settings: HepG2 Attagene cis-factorial HNF6 reporter transcription; actives raise or lower the signal
In short: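 Multiplexed mRNA reporter assay in transfected HepG2; 24 h dosing; RT-PCR plus capillary electrophoresis fluorescence; DMSO-referenced bidirectional curve fitting.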

[5] = biological target: Heat shock factor protein 1 (Homo sapiens) (UniProt Q00613); test: ATG_HSE_CIS: Attagene CIS-FACTORIAL HepG2 Assay for human Heat Shock Transcription Factor 1 (HSE) (AID 2282953); settings: HepG2 HSE cis-reporter, Attagene RNA transcription; actives raise or lower the signal
In short: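 Endogenous transcription factor activity captured via cis-promoter reporter units transfected into HepG2; treatment lasted 24 h. Fluorescence intensity of reporter fragments analysed with bidirectional curve fitting, DMSO baseline.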

[6] = ATG_MRE_CIS: Attagene CIS-FACTORIAL HepG2 Assay for human Metal Responsive Element (MRE) (AID 2282954); settings: HepG2 MRE cis-reporter transcription, Attagene multiplex; actives raise or lower the signal
In short: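 After a 24 h chemical exposure, transiently transfected HepG2 cells yield RNA whose reporter sequences are amplified, FAM-labelled and sized by capillary electrophoresis. Curves are fitted bidirectionally relative to DMSO.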

[7] = ATG_PBREM_CIS: Attagene CIS-FACTORIAL HepG2 Assay for human Phenobarbital-responsive Enhancer Module (PBREM) (AID 2282955); settings: HepG2 PBREM cis-reporter, Attagene multiplexed transcription; actives raise or lower the signal
In short: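 After a 24 h incubation with test chemical, transfected HepG2 cells yield total RNA; reporter-specific RT-PCR products are fluorescently labelled, HpaI-digested and resolved by capillary electrophoresis against ROX size standards.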

[8] = biological target: Paired box protein Pax-6 (Homo sapiens) (UniProt P26367); test: ATG_Pax6_CIS: Attagene CIS-FACTORIAL HepG2 Assay for human Paired Box 6 (PAX6) (AID 2282956); settings: HepG2 CIS-FACTORIAL PAX6 reporter transcription, RNA readout; actives raise or lower the signal
In short: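 HepG2 cells transiently transfected with cis-promoter-driven multiplexed reporter units sensing endogenous transcription factor activity; 24 h chemical exposure. Reporter mRNA quantified by RT-PCR, 6-FAM labelling, HpaI digestion and capillary electrophoresis; bidirectional fit versus DMSO baseline.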

[9] = ATG_RORE_CIS: Attagene CIS-FACTORIAL HepG2 Assay for human RAR-related Orphan Receptor Element (RORE) (AID 2282959); settings: HepG2 Attagene cis-factorial RORE reporter, mRNA; actives raise or lower the signal
In short: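 Fluorescence intensity of reporter-specific cDNA fragments, separated by capillary electrophoresis, gives the signal. Source: HepG2 liver cells transiently transfected with cis-element reporters and exposed 24 h; DMSO-normalized bidirectional fit.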

[10] = ATG_Sox_CIS: Attagene CIS-FACTORIAL HepG2 Assay for human SRY-box transcription factor (SOX) (AID 2282960); settings: HepG2 Attagene cis-factorial SOX reporter, mRNA; actives raise or lower the signal
In short: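 After 24 h of chemical treatment, transfected HepG2 reporter cells are lysed for total RNA. Transcript levels come from RT-PCR with labelled primer extension and capillary electrophoresis, analysed bidirectionally versus DMSO.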

[11] = biological target: Transcription factor Sp1 (Homo sapiens) (UniProt P08047); test: ATG_Sp1_CIS: Attagene CIS-FACTORIAL HepG2 Assay for human Specificity Protein 1 (Sp1) (AID 2282961); settings: HepG2 Sp1 cis-reporter transcription, actives raise or lower the signal
In short: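 Sp1-driven reporter mRNA, read as capillary electrophoresis fluorescence after RT-PCR, in transiently transfected HepG2 cells dosed for 24 h; signal change in either direction relative to DMSO.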

[12] = ATG_SREBP_CIS: Attagene CIS-FACTORIAL HepG2 Assay for human Sterol Regulatory Element Binding (SREBP) (AID 2282962); settings: HepG2 Attagene cis-factorial SREBP reporter, mRNA; actives raise or lower the signal
In short: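 HepG2 cells transiently transfected with multiplexed cis-promoter reporter units sensing endogenous transcription factors; reporter mRNA measured 24 h after dosing by RT-PCR, 6-FAM labeling, HpaI digestion and capillary electrophoresis. Bidirectional fit versus DMSO.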

[13] = biological target: Signal transducer and activator of transcription 3 (Homo sapiens) (UniProt P40763); test: ATG_STAT3_CIS: Attagene CIS-FACTORIAL HepG2 Assay for human Signal Transducer and Activator of Transcription 3 (STAT3) (AID 2282963); settings: HepG2, Attagene cis-factorial STAT3 reporter transcription; actives raise or lower the signal
In short: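 After a 24 h compound incubation, total RNA from MRTU-transfected HepG2 cells was converted to cDNA and reporter sequences PCR-amplified, labelled and profiled by capillary electrophoresis. Gain and loss of signal were referenced to DMSO.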

[14] = ATG_TA_CIS: Attagene CIS-FACTORIAL HepG2 Assay for human TA Basal Promoter (AID 2282964); settings: HepG2 Attagene CIS-factorial TA basal promoter reporter; actives raise or lower the signal
In short: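 Fluorescence from labelled RT-PCR reporter fragments, separated by capillary electrophoresis, gives the signal. Cells: HepG2 transiently carrying multiple reporter units, 24 h chemical dosing. Gain or loss relative to DMSO.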

[15] = ATG_TCF_b_cat_CIS: Attagene CIS-FACTORIAL HepG2 Assay for human T-Cell-Factor with beta-catenin (TCF/b-cat) (AID 2282965); settings: HepG2 TCF/beta-catenin cis-reporter transcription, actives raise or lower the signal
In short: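 Endogenous transcription factor activity is captured through cis-promoter reporter constructs transiently introduced into human HepG2 liver cells. Induced reporter mRNA is measured after 24 h and fitted bidirectionally relative to DMSO.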

[16] = ATG_GRE_CIS: Attagene CIS-FACTORIAL HepG2 Assay for human Glucocorticoid Response Elements (GRE) (AID 2282947); settings: HepG2 GRE cis-reporter, Attagene multiplex mRNA; actives raise or lower the signal
In short: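 Assay uses human hepatoma HepG2 cells transfected with cis-promoter reporter units, exposed 24 h. mRNA from reporters detected by RT-PCR plus capillary electrophoresis; DMSO serves as negative control and baseline.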

[17] = ATG_ISRE_CIS: Attagene CIS-FACTORIAL HepG2 Assay for human Interferon Regulatory Factor 1 (IRF1) binding to an Interferon-Stimulated Response Element (ISRE) (AID 2282948); settings: HepG2 ISRE cis-reporter (Attagene), mRNA transcription readout; actives raise or lower the signal
In short: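 Transiently transfected HepG2 cells carrying cis-element reporter units, dosed 24 hours. Reporter mRNA quantified by RT-PCR, fluorescent primer extension, HpaI digestion and capillary electrophoresis. Bidirectional fitting relative to DMSO.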

[18] = ATG_M_32_CIS: Attagene CIS-FACTORIAL HepG2 Assay for M32 Transcription Factor (Internal Marker) (AID 2282949); settings: HepG2 Attagene cis-factorial M32 reporter, mRNA; actives raise or lower the signal;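 further: background control marker of the multiplexed CIS panel rather than a real target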
In short: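 Internal background marker read-out: RT-PCR/capillary electrophoresis fluorescence of reporter transcripts from transiently transfected HepG2 cells after 24 h chemical exposure. Activity fitted bidirectionally relative to DMSO negative control.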

[19] = ATG_PXRE_CIS: Attagene CIS-FACTORIAL HepG2 Assay for human Pregnane X Receptor Element (PXRE) (AID 2282957); settings: HepG2 Attagene CIS-FACTORIAL PXRE reporter, mRNA; actives raise or lower the signal
In short: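 Cells: HepG2, transiently transfected reporter units under cis promoter control. Exposure: 24 h. Detection: reporter mRNA via RT-PCR/CE fluorescence; bidirectional fitting, DMSO-referenced.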

[20] = ATG_PPRE_CIS: Attagene CIS-FACTORIAL HepG2 Assay for human Peroxisome Proliferator-activated Response Element (PPRE) (AID 2282958); settings: HepG2 PPRE cis-element reporter, Attagene transcription factor profiling; actives raise or lower the signal
In short: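 Multiplexed reporter transcription units under cis-regulatory promoters were transfected into HepG2 cells to capture endogenous factor activity. A 24 h incubation preceded RNA isolation and fluorescent RT-PCR fragment analysis.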

Sequence of Bile acid receptor (Homo sapiens) (Q96RI1 whole entry, looked up, the tested form may be a part): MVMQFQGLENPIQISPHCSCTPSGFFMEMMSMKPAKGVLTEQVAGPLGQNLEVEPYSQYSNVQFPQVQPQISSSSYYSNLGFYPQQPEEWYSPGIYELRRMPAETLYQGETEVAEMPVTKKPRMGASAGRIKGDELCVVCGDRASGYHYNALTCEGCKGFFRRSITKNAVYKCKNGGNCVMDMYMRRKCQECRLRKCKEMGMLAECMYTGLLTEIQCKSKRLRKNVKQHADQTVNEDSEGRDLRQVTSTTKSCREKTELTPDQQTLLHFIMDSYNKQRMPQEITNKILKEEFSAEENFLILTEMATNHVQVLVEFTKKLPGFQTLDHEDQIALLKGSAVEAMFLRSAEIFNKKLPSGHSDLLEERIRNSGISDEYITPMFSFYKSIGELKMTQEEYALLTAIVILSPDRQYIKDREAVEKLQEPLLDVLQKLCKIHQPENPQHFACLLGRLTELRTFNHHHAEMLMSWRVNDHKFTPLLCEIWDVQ
Sequence of Hepatocyte nuclear factor 6 (Homo sapiens) (Q9UBC0 whole entry, looked up): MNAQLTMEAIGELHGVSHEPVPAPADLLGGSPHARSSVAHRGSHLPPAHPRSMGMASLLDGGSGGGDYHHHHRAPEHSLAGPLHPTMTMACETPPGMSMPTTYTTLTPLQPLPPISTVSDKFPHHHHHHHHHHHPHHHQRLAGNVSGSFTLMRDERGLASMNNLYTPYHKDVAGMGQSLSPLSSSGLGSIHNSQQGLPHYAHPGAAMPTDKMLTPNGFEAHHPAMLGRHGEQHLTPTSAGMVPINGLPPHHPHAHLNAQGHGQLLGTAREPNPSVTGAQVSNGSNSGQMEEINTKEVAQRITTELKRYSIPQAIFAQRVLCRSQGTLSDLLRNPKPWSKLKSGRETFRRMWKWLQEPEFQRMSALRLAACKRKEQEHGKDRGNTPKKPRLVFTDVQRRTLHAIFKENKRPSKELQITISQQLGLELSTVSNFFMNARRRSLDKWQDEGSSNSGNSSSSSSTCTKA
Sequence of Paired box protein Pax-6 (Homo sapiens) (P26367 whole entry, looked up): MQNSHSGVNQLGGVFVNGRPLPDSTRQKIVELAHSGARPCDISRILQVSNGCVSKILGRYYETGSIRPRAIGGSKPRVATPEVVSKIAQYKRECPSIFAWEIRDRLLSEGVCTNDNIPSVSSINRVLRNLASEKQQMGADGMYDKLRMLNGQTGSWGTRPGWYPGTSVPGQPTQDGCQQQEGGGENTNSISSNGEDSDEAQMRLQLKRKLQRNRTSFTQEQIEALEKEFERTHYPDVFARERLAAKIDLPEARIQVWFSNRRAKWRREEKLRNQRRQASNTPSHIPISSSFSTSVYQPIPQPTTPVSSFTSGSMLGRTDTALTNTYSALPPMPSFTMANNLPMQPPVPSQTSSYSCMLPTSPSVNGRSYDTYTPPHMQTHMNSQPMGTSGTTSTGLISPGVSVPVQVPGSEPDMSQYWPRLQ
Sequence of Heat shock factor protein 1 (Homo sapiens) (Q00613 whole entry, looked up, the tested form may be a part): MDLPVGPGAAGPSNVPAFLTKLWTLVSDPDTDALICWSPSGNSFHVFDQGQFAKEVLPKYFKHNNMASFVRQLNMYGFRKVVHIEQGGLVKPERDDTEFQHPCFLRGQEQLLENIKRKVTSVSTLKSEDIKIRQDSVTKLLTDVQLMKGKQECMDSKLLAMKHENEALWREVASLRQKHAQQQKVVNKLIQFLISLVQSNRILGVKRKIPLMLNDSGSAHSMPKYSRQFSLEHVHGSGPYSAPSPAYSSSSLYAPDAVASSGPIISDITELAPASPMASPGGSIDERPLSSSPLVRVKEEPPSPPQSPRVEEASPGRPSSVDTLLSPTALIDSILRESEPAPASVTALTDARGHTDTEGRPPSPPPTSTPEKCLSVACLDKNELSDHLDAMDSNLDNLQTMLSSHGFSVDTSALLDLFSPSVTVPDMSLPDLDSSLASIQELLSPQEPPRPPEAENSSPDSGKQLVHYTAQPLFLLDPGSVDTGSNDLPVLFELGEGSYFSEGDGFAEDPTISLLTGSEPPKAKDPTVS
Sequence of Transcription factor Sp1 (Homo sapiens) (P08047 whole entry, looked up): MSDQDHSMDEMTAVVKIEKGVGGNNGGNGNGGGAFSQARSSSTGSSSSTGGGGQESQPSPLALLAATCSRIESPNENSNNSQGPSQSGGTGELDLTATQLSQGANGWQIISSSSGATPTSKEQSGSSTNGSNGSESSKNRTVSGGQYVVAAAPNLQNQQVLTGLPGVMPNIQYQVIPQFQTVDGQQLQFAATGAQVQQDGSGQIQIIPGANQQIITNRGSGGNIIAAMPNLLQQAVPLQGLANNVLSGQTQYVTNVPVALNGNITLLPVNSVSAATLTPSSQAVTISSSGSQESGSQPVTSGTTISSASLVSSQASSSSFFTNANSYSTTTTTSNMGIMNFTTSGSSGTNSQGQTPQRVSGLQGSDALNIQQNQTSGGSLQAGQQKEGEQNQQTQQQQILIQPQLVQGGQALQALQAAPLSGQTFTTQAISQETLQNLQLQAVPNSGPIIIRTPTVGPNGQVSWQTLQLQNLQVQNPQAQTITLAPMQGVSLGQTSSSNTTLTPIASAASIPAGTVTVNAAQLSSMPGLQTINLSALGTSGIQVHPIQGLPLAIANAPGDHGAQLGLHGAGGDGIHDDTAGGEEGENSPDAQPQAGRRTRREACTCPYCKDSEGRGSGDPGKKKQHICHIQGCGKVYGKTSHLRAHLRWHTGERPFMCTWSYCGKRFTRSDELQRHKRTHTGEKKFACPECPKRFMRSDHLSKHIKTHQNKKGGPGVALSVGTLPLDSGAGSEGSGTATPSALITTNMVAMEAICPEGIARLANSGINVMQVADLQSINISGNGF
Sequence of Hypoxia-inducible factor 1-alpha (Homo sapiens) (Q16665 whole entry, looked up): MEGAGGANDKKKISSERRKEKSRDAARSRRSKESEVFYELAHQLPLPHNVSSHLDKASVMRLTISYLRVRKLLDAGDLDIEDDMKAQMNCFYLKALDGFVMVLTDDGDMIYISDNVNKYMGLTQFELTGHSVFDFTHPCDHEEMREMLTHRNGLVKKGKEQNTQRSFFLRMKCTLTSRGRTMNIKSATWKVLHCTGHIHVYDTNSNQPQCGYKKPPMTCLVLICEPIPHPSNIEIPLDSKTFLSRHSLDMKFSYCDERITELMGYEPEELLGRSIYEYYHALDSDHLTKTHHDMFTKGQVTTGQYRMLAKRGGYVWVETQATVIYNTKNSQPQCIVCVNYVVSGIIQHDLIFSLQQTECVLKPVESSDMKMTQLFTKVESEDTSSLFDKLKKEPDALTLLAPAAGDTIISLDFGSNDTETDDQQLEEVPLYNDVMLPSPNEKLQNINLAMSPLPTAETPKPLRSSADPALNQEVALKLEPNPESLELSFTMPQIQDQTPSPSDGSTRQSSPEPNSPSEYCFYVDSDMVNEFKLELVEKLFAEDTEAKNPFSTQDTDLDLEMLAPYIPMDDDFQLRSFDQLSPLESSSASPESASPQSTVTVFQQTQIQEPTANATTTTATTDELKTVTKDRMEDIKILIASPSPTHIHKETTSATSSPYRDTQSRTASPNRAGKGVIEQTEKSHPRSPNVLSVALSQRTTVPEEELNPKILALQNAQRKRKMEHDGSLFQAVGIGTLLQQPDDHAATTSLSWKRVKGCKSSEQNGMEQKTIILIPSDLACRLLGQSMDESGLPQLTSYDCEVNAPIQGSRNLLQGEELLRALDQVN
Sequence of Signal transducer and activator of transcription 3 (Homo sapiens) (P40763 whole entry, looked up): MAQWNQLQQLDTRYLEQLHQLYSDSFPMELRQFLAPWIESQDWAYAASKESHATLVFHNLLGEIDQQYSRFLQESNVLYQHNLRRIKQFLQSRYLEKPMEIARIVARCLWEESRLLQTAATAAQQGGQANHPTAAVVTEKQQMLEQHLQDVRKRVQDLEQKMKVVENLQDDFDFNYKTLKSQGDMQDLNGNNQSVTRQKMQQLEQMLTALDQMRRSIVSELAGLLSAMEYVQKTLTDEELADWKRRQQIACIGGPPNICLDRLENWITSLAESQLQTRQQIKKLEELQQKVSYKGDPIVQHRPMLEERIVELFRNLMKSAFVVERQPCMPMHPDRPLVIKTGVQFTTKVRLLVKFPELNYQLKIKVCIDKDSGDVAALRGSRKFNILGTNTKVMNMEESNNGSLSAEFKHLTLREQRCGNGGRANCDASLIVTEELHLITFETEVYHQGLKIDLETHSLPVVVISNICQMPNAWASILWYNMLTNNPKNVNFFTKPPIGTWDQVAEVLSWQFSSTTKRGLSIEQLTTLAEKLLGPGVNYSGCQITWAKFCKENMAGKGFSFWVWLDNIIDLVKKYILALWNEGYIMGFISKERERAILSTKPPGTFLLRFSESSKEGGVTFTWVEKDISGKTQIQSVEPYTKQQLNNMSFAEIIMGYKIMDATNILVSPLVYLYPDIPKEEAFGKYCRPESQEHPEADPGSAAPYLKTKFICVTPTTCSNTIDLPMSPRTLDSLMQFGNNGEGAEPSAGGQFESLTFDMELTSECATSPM

O=C1NC(=O)c2ccccc21
outcome [1]: inactive | outcome [2]: inactive | outcome [3]: inactive | outcome [4]: inactive | outcome [5]: inactive | outcome [6]: inactive | outcome [7]: inactive | outcome [8]: inactive | outcome [9]: inactive | outcome [10]: inactive | outcome [11]: inactive | outcome [12]: inactive | outcome [13]: inactive | outcome [14]: inactive | outcome [15]: inactive

CC(C)Oc1ccccc1O
outcome [16]: inactive | outcome [17]: inactive | outcome [18]: inactive | outcome [2]: inactive | outcome [3]: inactive | outcome [4]: inactive | outcome [5]: inactive | outcome [6]: inactive | outcome [7]: inactive | outcome [8]: inactive | AC50 [19]: 39.4 µM (active) | outcome [20]: inactive | outcome [9]: inactive | outcome [10]: inactive | outcome [11]: inactive | outcome [12]: inactive | outcome [13]: inactive

CC(=O)C=CC1=C(C)CCCC1(C)C
outcome [1]: inactive | outcome [17]: inactive | outcome [18]: inactive | outcome [2]: inactive | outcome [3]: inactive | outcome [5]: inactive | outcome [6]: inactive | outcome [8]: inactive | outcome [9]: inactive | outcome [10]: inactive | outcome [11]: inactive | outcome [12]: inactive | outcome [13]: inactive | outcome [14]: inactive | outcome [15]: inactive

CC(C)(N)CO
outcome [1]: inactive | outcome [16]: inactive | outcome [18]: inactive | outcome [2]: inactive | outcome [3]: inactive | outcome [4]: inactive | outcome [5]: inactive | outcome [6]: inactive | outcome [7]: inactive | outcome [8]: inactive | outcome [19]: inactive | outcome [20]: inactive | outcome [9]: inactive | outcome [10]: inactive | outcome [11]: inactive | outcome [13]: inactive | outcome [14]: inactive | outcome [15]: inactive

CCCCCCCCCOC(C)=O
outcome [1]: inactive | outcome [16]: inactive | outcome [18]: inactive | outcome [2]: inactive | outcome [3]: inactive | outcome [4]: inactive | outcome [5]: inactive | outcome [6]: inactive | outcome [7]: inactive | outcome [8]: inactive | AC50 [19]: 49 µM (active) | outcome [20]: inactive | outcome [10]: inactive | outcome [11]: inactive | outcome [12]: inactive | outcome [13]: inactive | outcome [14]: inactive

CN(CCOc1ccc(CC2SC(=O)NC2=O)cc1)c1ccccn1 (stereo not given)
outcome [1]: inactive | outcome [17]: inactive | outcome [18]: inactive | outcome [2]: inactive | outcome [3]: inactive | outcome [4]: inactive | outcome [6]: inactive | AC50 [7]: 66.1 µM (active) | outcome [8]: inactive | AC50 [19]: 6.08 µM (active) | AC50 [9]: 9.64 µM (active) | outcome [10]: inactive | outcome [11]: inactive | outcome [14]: inactive

Clc1nc(C(Cl)(Cl)Cl)c(Cl)c(Cl)c1Cl
AC50 [1]: 22.6 µM (active) | AC50 [17]: 62.7 µM (active) | outcome [2]: inactive | outcome [3]: inactive | AC50 [4]: 49.9 µM (active) | AC50 [5]: 53.9 µM (active) | AC50 [6]: 54.4 µM (active) | outcome [7]: inactive | outcome [8]: inactive | AC50 [19]: 39.4 µM (active) | outcome [20]: inactive | outcome [9]: inactive | outcome [10]: inactive | outcome [11]: inactive | AC50 [12]: 52.5 µM (active) | outcome [13]: inactive | outcome [14]: inactive | AC50 [15]: 62.7 µM (active)

Cc1c(N(C)C)c(=O)n(-c2ccccc2)n1C
outcome [1]: inactive | outcome [16]: inactive | outcome [18]: inactive | outcome [2]: inactive | outcome [4]: inactive | outcome [6]: inactive | outcome [7]: inactive | outcome [8]: inactive | AC50 [19]: 153 µM (active) | outcome [9]: inactive | outcome [10]: inactive | outcome [11]: inactive | outcome [12]: inactive | outcome [13]: inactive | outcome [14]: inactive | outcome [15]: inactive
